Out of some 2,400 compounds screened, about 40 (2%) were called active. The list is a sample of the results. Values without a mark were called inactive. No stated cut-off is given here; in the data, active means activation above about 37%; inactive means the rest.
What follows are compounds tested against Trace amine-associated receptor 1 (Homo sapiens) (UniProt Q96RJ0) (assay: TAAR1 activation by candidate antagonists – cell-based, fluorescence, counter-screen for TAAR1 antagonist project (AID 651955;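 further: CHO cells stably expressing TAAR1 with calcium dye readout; 0% = DMSO vehicle and 100% = full agonist response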)). Details: hTAAR1 cell line, agonist mode, at 3 µM, active compounds read high.
Chain of Trace amine-associated receptor 1 (Homo sapiens) (Q96RJ0 whole entry, looked up): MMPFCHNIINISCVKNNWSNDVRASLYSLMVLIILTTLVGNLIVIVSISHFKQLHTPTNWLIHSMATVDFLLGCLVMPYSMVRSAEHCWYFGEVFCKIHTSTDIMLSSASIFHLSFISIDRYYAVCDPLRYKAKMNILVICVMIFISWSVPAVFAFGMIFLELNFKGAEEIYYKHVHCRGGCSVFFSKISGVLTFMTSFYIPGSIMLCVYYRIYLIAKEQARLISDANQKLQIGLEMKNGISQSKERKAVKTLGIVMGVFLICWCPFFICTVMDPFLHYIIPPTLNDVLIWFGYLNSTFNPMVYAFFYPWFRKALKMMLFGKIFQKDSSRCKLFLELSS

| Structure (SMILES) | activation |
| --- | --- |
| CC(=O)n1cc([C@H]2C=C(C(=O)N3CCOCC3)O[C@@H](OCc3ccc(CO)cc3)C2)c2ccccc21 | 9.37% |
| N#Cc1cccc(NC(=O)COC(=O)c2ccccc2C(=O)c2ccc(Cl)c([N+](=O)[O-])c2)c1 | 3.29% |
| CC(=O)Nc1ccc(NC(=O)COC(=O)C2CCC(C(C)(C)C)CC2)cc1 (configuration not stated) | 23.7% |
| COc1ccc(C(=O)Nc2ccccc2C(=O)N/N=C/c2ccc(O)c(OC)c2)cc1 | 8.37% |
| COc1ccc(-c2cc(C(=O)Nc3ccccc3O)c3ccccc3n2)cc1 | 16.7% |
| COc1cc(SC#N)ccc1N=Cc1c(C)[nH]n(-c2ccc(C)cc2)c1=O | 1.06% |
| Fc1ccc(/C=N/Nc2nc(-c3cccnc3)nc3ccccc23)cc1 | 3.24% |
| COc1ccc(/C=C/C(=O)Nc2ccc(C34CC5CC(CC(O)(C5)C3)C4)cc2)cc1OC | 11.1% |
| O=C(Nc1ccccc1-c1nnn(CC(=O)N2CCN(c3ccccc3)CC2)n1)c1cccs1 | 6.9% |
| COc1ccc(C(=O)Oc2ccc(-c3nnco3)cc2)cc1S(=O)(=O)N1CCOCC1 | 11% |
| CSCCC(NC(=O)COc1ccccc1)C(=O)OCCOc1ccc(Br)cc1 (configuration not stated) | 4.8% |
| O=C(NCCN1C(=O)S/C(=C\c2cccnc2)C1=O)c1ccc(S(=O)(=O)N2CCCC2)cc1 | 6.63% |
| Cc1ccc2cccc(OCCCOc3ccccc3CO)c2n1 | 11.3% |
| CN(c1ccccc1)S(=O)(=O)c1cc(C(=O)Nc2nc3ccccc3[nH]2)ccc1Cl | 4.12% |
| CC/C(=N/Nc1ccccc1)c1cnnc(SC)n1 | -4.06% |
| COc1ccc(C2=NOC(Cn3nc(C(=O)NCc4ccc5c(c4)OCO5)cc3-c3ccccc3)C2)cc1 (configuration not stated) | 6.17% |
| O=C1c2ccccc2C(=O)N1CCC#Cc1ccc2cc(C3(O)CCCCC3)oc(=O)c2c1 | 10.5% |
| COc1ccc(CC(=O)Nc2c(C(N)=O)oc3ccccc23)cc1 | 6.71% |
| COC(=O)[C@@]1(Sc2ccc(C)cc2)CC(=O)N(c2cccc(SC)c2)[C@@H]1c1ccccc1 | 9.64% |
| COc1cc2ccccc2cc1C(=O)Nc1ccc(NC(=O)c2cccs2)cc1 | 7.6% |
| O=C(COC(=O)c1ccccc1SCC(=O)N1CCCC1)Nc1ccccc1OC(F)F | 7.54% |

| Structure (SMILES) | activation |
| --- | --- |
| O=S(=O)(c1cccs1)N1CCCc2nc(-c3ccc(Br)cc3)ccc21 | 0.43% |
| O=C(Nc1ccc(-c2nnc(-c3ccccc3)o2)cc1)c1ccc(Br)o1 | -1.1% |
| O=C(NCCN1CCOCC1)c1ccc(/C=C2\Sc3ccccc3N(Cc3ccc(F)cc3)C2=O)cc1 | 12.4% |
| Cn1c2ccccc2c(=O)c2c(=O)n(Cc3ccco3)c(COc3ccccc3)nc21 | 39.4% (active) |
| Cc1ccccc1OCC(=O)Nc1ccc(N2CCN(C(=O)C(C)C)CC2)c(Cl)c1 | 10.6% |
| COc1ccc(NC(=O)C2CCCN(S(=O)(=O)c3cccc4cccnc34)C2)cc1OC (configuration not stated) | 5.06% |
| COC(=O)Cc1nnn2c1[C@H](C)[C@H](c1ccccc1[N+](=O)[O-])OCC2 | 1.8% |
| O=C(OCC(=O)N(CCc1ccccc1)Cc1ccccc1)c1ccccc1[N+](=O)[O-] | 7.56% |
| Cc1ccc2c(c1)N(CC(=O)NCCc1ccc(Cl)cc1)C(=O)c1cccnc1O2 | 5.11% |
| COc1ccc(C(=O)Nc2cccc(NC(=O)c3ccc(OC)cc3OC)n2)c(OC)c1 | 6.39% |
| C=CCc1cc(S(=O)(=O)c2ccc(O)c(CC=C)c2)ccc1O | 9.65% |
| COc1ccc(S(=O)(=O)N2CCCC(C(=O)Nc3ccc(NC(=O)c4ccccn4)cc3)C2)cc1 (configuration not stated) | 11% |
| COc1ccc(CCNC2=C(Cl)C(=O)N(Cc3ccccc3)C2=O)cc1OC | 7.18% |
| COc1ccc(OC)c2[nH]c(=O)c(CCNC(=O)C(=O)c3c[nH]c4ccccc34)cc12 | 10.8% |
| Oc1ccc(/C=N/Nc2nc(-c3ccccc3F)nc3ccccc23)c(O)c1 | 9.34% |
| Cn1c(C(=O)NCCc2ccsc2)cc2c(=O)n(C)c3ccccc3c21 | 4.37% |
| COC(=O)Cc1nnn2c1[C@H](C)[C@H](c1ccccc1Br)OCC2 | 7.69% |
| COc1ccc(-c2nn(-c3ccccc3)cc2C(=O)Nc2nccs2)cc1OC | 7.13% |
| CCOc1ccc(N2CC(C(=O)N/N=C/c3sccc3C)CC2=O)cc1 (configuration not stated) | 3.12% |
| Cc1cccc(NC(=O)c2nc[nH]c2C(=O)NCC(=O)OCc2ccccc2)c1 | 3.94% |
| OC(c1ccccc1)(c1ccccc1)C1CCN(CCCOc2ccc(-c3ccsc3)cc2)CC1 | 33.1% |

| Structure (SMILES) | activation |
| --- | --- |
| CCN=C1SC(CC(=O)Nc2ccc(C)cc2)C(=O)N1CC (configuration not stated) | 12.6% |
| Cc1onc(-c2c(F)cccc2Cl)c1C(=O)Nc1cccc(S(=O)(=O)N2CCCCC2)c1 | 7.98% |
| COc1ccc(N(CC(=O)N/N=C/c2cccs2)S(=O)(=O)c2ccc(OC)c(OC)c2)cc1 | 11.5% |
| COc1ccc(Cl)cc1NC(=O)CCS(=O)(=O)c1cc2c(cc1C)NC(=O)CO2 | 7.53% |
| CCOC(=O)C1C(c2ccc(OC)c(OC)c2)c2c([nH][nH]c2=O)CC1(C)O (configuration not stated) | 3.71% |
| COc1ccc(-c2cc(C(=O)N(C)CC(=O)Nc3ccccc3Cl)c3ccccc3n2)cc1OC | 6.79% |
| C[C@@H]1CN([C@@H](C)CO)S(=O)(=O)c2ccc(C#Cc3cccc(F)c3)cc2O[C@H]1CN(C)S(=O)(=O)c1cn(C)cn1 | 9.74% |
| Nc1nonc1-n1nnc(C(=O)N/N=C/c2c[nH]c3ccccc23)c1-c1ccccc1 | 2.36% |
| CNC(=O)c1ccsc1NC(=O)c1ccc(S(=O)(=O)N2CCc3ccccc32)cc1 | 6.5% |
| Cc1ccccc1NC(=O)Cc1nc(COC(=O)C(C)(C)Oc2ccc(Cl)cc2)cs1 | 10.5% |
| CSC(=S)N/N=C/c1c[nH]c2ccccc12 | 12% |
| COc1ccc(-c2cc(C(=O)N(C)Cc3ccc(OC)c(OC)c3OC)c3ccccc3n2)cc1OC | 8.62% |
| C[C@H](O)[C@@H]1C(=O)N2CCc3c([nH]c4c(-c5ccc6c(c5)OCO6)cccc34)[C@@H]2C[C@@H]1N(C)C(=O)c1ccco1 | 7.7% |
| COC(=O)c1sccc1NC(=O)c1cc(OC)c(OC)c(OC)c1 | 6.39% |
| CCNS(=O)(=O)c1ccc(CCC(=O)N2CCN(c3cc(Cl)ccc3C)CC2)cc1 | 17.4% |
| O=c1[nH]c(CSc2ncc(-c3ccc(F)cc3)n2Cc2ccco2)nc2ccccc12 | 17.5% |
| C[C@H](NC(=O)c1nc[nH]c1C(=O)NCC(=O)OC(C)(C)C)C(=O)OCc1ccccc1 | 11.1% |
| O=S1(=O)c2c(cccc2N2CCCCC2)O[C@H](COCc2ccccc2)CN1C1CC1 | 0.58% |
| CCOc1cc(/C=N/NC(=O)c2cc(-c3ccccc3)nc3ccccc23)ccc1O | 15.8% |
| Cc1cc(Br)ccc1NC(=O)c1cnc(N2CCN(c3ccccn3)CC2)c2ccccc12 | 5.88% |
| Cc1nc(N2CCN(c3ccccn3)CC2)c2c(C)c(C(=O)Nc3ccc(F)cc3)sc2n1 | 5.28% |

| Structure (SMILES) | activation |
| --- | --- |
| CSCCC(NC(=O)COc1ccccc1)C(=O)OCC(=O)c1cc2ccccc2o1 (configuration not stated) | 3.28% |
| CC(C)Oc1cc(F)ccc1-c1cc(C(=O)Nc2ccc(F)cc2)[nH]n1 | 2.53% |
| O=C(COC(=O)CCCSc1nc2ccccc2[nH]1)Nc1ccc(Oc2ccccc2)cc1 | 9.65% |
| Clc1ccc(Nc2ncnc3c2nnn3Cc2ccccc2)cc1 | 6.12% |
| Cc1ccc(-n2c(C)cc(/C=N\NC(=O)CC(=O)NC(C)C)c2C)cc1 | 16.1% |
| C=CCC[C@H](Cc1ccc(F)cc1)C(=O)OC[C@H](C)NC(=O)[C@H](CC=C)CC(=O)N(CCO)Cc1ccccc1 | 6.83% |
| Cc1ccc(C)c(N2CCN(C(=O)CCCCCn3c(=S)[nH]c4ccc(N5CCOCC5)cc4c3=O)CC2)c1 | 6.46% |
| COc1ccc(CCNC(=O)C(=O)NCC2OCCN2S(=O)(=O)c2ccc(OC)c(C)c2)cc1 (configuration not stated) | 5.42% |
| C=CCn1c(SCc2cccc(F)c2)nc2cc(C(=O)N3CCC(C(N)=O)CC3)ccc2c1=O | 9% |
| O=C(NCc1ccc2c(c1)OCO2)c1c(-c2ccsc2)sc2ccccc12 | -1.93% |
| CC(C)(C)OC(=O)NCCCCCNC(=O)c1nc[nH]c1C(=O)NCc1ccccc1 | 7.66% |
| O=C(N/N=C/c1ccc(Cl)c(Cl)c1)c1ccc2nc[nH]c2c1 | 13.9% |
| COc1ccc2[nH]c(=O)c(CN(Cc3cccnc3)S(=O)(=O)c3ccccc3F)cc2c1 | 12.6% |
| Cc1ccc(SCc2c(C(=O)N/N=C/c3cccnc3)nnn2-c2nonc2N)cc1 | 17.1% |
| CSc1nc(-c2ccccc2)nc(C(Cl)Cl)n1 | 2.73% |
| CC(=O)c1ccccc1OCc1ccc(C(=O)c2ccccc2)cc1 | 6.46% |
| CSc1ncnc2c1ncn2CC(=O)C1CCC2C3CCC4=CC(=O)CCC4(C)C3CCC12C (configuration not stated) | 15.2% |
| C/C(=N\Nc1ncc(Cl)cc1Cl)c1ccc(S(=O)(=O)NCc2ccco2)cc1 | -4.54% |
| COc1cc(OC)cc(C(=O)OCC(=O)Nc2sccc2C(N)=O)c1 | 16.7% |
